Measurements from PubChem BioAssay (NCATS).
Results filed as inconclusive are left out. The source made the active and inactive calls. Calls follow the shape of the dose curve; as a rule, active = well fitted curve in the direction sought with a large enough effect; inconclusive = small, poorly fitted or top-dose-only effect, or another doubt; inactive = no such curve, though single readings can be large; an effect the other way counts as inactive or inconclusive. Bridge positions count the residues as written; N and C are the ends. Square brackets hold non-standard residues; d marks the D form. Side chains are listed from the residue outwards. Peptide text beside a SMILES is read from it. * marks the point of attachment. Phg(4-OMe) = COc1ccc([C@H](N)C(=O)O)cc1; d(aIle) = CC[C@H](C)[C@@H](N)C(=O)O; d(aThr) = C[C@@H](O)[C@@H](N)C(=O)O; NMeF = CN[C@@H](Cc1ccccc1)C(=O)O; Isobutyryl = CC(C)C(=O)*

Experiments:
[1] = HEK-293 Cancer Cell Toxicity qHTS against the NCATS CANVASS Library (AID 1347355); also: nearly all actives have a fitted effect of over 65% in size; also: potency is read from the fitted curve at half-maximal effect
Method in brief: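 Luminescent ATP read-out (CellTiter-Glo, 15min at room temperature) measures survival after cells face an 11-point compound series for 72 hours at 37 degrees C/5% CO2.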

[2] = HPAF-II 24hr Apoptosis Induction qHTS against the NCATS CANVASS Library (AID 1347356)
Method in brief: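 Luminescent caspase-3/7 signal (DEVD substrate, Caspase-Glo) served as read-out, taken 15 min after reagent addition to HPAF-II cells exposed 24 h to compounds.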

[3] = HEK293 18hr Apoptosis Induction qHTS against the NCATS CANVASS Library (AID 1347357)
Method in brief: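 Luminescent caspase-3/7 signal is measured in HEK293 cells exposed for 18 hours to an 11-point concentration series; doxorubicin serves as the plate control.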

[4] = HPAF-II 12hr Apoptosis Induction qHTS against the NCATS CANVASS Library (AID 1347358)
Method in brief: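 500 HPAF-II cells/well; cmpds 11-pt; 12 hr, 37 degrees C/5% CO2; Caspase-Glo 3/7 added, 15 min RT dark; luminescence read. Doxorubicin titration as control.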

[5] = HEK293 24hr Apoptosis Induction qHTS against the NCATS CANVASS Library (AID 1347359)
Method in brief: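 HEK293 cells (500/well, DMEM + 10% FBS) were exposed to compounds in an 11-point series for 24 hours at 37 degrees C, then caspase-3/7 activity was read by Caspase-Glo DEVD luciferase luminescence after 15 min.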

[6] = HPAF-II 18hr Apoptosis Induction qHTS against the NCATS CANVASS Library (AID 1347360)
Method in brief: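 Apoptosis was scored as caspase-3/7 activity in HPAF-II pancreatic cancer cells treated 18 hours with an 11-point concentration series.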

[7] = test system: NAD(P)H diaphorase (Clostridium kluyveri); assay: Diaphorse counterscreen qHTS: Assay Interference Panel against the NCATS CANVASS Library (AID 1347362); also: potency is read from the fitted curve at half-maximal effect
Method in brief: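 Clostridium kluyveri diaphorase in PBS with 0.01% Tween-20 was preincubated 15 min at room temperature in the dark with compounds (11-point series). Resorufin fluorescence (ex 525/20, em 598/25) was read 5 min after adding resazurin/NADH.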

[8] = SDT Cancer Cell Toxicity qHTS against the NCATS CANVASS Library (AID 1347365); also: nearly all actives have a fitted effect of over 60% in size; also: potency is read from the fitted curve at half-maximal effect
Method in brief: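 qHTS, SDT dog glioma line, 500 cells/well; cpds 11 pts; 72 hr, 37C, 5% CO2; CellTiterGlo ATP luminescence.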

[9] = qHTS for ATAD5 Agonist screened against the NCATS CANVASS Library (AID 1347367);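 also: luciferase reporter driven by ATAD5 which rises upon DNA damage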
Method in brief: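 Step one plated reporter cells and let them acclimate 5hr. Step two pinned compounds with MMS as positive and 0.46% DMSO as negative control. After 16hr incubation, fluorescence viability then luminescence were read.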

[10] = MCF7 Cancer Cell Toxicity qHTS against the NCATS CANVASS Library (AID 1347369); also: potency is read from the fitted curve at half-maximal effect
Method in brief: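 Cytotoxicity is measured by ATP content: MCF7 cells at 500 per well receive an 11-point compound series and, after 72 hr at 37C, are lysed with CellTiterGlo for luminescence.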

[11] = qHTS for ATAD5 Antagonist screened against the NCATS CANVASS Library (AID 1347370);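 also: HEK293T cells carrying an ATAD5 luciferase reporter co-treated with 10 µM 5-fluorouridine; series mostly up to about 46 µM; nearly all actives have a fitted effect of over 65% in size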
Method in brief: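 HEK293T cells with stably integrated ATAD5-luciferase reporter, 2000/well, 5 h attachment; compounds plus 10 µM 5-fluorouridine, 16 h at 37 °C. Luciferase luminescence read, with CellTiter-Fluor viability read first.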

[12] = J3T Cancer Cell Toxicity qHTS against the NCATS CANVASS Library (AID 1347371); also: potency is read from the fitted curve at half-maximal effect
Method in brief: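 Cells plated at 500 per well, compounds pin-transferred, plates incubated 72 hr at 37C, then CellTiterGlo added and luminescence read to measure ATP content.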

[13] = biological target: Nuclear receptor subfamily 1 group I member 3 (Homo sapiens) (UniProt Q14994); assay: qHTS for Constitutive Androstane Receptor (CAR) Agonist screened against the NCATS CANVASS Library (AID 1347373);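 also: every well also contained 1.5 µM PK11195 alongside the test compound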; also: potency is read from the fitted curve at half-maximal effect
Nuclear receptor subfamily 1 group I member 3 (Homo sapiens), sequence (Q14994 whole entry, looked up): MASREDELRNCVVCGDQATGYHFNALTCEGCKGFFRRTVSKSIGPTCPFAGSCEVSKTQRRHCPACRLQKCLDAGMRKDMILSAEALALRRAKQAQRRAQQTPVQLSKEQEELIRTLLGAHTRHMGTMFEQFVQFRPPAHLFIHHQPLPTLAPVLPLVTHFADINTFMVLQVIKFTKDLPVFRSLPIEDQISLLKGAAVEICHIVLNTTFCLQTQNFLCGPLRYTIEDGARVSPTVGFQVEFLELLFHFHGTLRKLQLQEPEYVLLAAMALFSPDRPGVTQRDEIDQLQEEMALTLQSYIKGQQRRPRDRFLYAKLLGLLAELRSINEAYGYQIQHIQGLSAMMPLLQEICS
Method in brief: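 HepG2-hCAR-CYP2B6 cells, 2500/well, attached 4hr; cpd + PK11195 1.5uM final; 24hr 37C 5% CO2. CellTiter-Fluor viability read, then ONE-Glo luminescence for CAR activation.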

[14] = qHTS for Hypoxia signaling pathway (HIF-1) agonists against the NCATS CANVASS Library (AID 1347375)
Method in brief: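 ME-180 HRE-bla reporter cells; 2,000/well, 0.5% dialyzed FBS; cpd added after 5 h, 17 h 37C/5% CO2; CCF4-AM 2 h RT; FRET 460/530 nm; CellTiter-Glo viability same wells, 30 min.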

[15] = qHTS for H2AX Agonists against the NCATS CANVASS Library (AID 1347378);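 also: phospho-H2AX S139 level in CHO-K1 lysates by TR-FRET emission ratio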
Method in brief: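 Following overnight seeding, CHO-K1 cells are incubated with a concentration series of compound for 3 hr at 37C (final DMSO 0.76%). Cells are then lysed, detection antibodies added, and emission ratio 665/620 nm recorded after 24 hr at room temperature.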

[16] = qHTS for Inflammasome Signaling Inhibitors: IL-1-beta AlphaLISA screen against the NCATS CANVASS Library (AID 1347379);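 also: human THP-1 cells primed with LPS then triggered with ATP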
Method in brief: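 THP-1 cells pretreated 1 hr with compound (up to 57.5 uM final), then stimulated with LPS (250 ng/mL final) and ATP (1.25 mM final). Secreted IL-1B measured by AlphaLISA after 16 hr; glyburide as positive control.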

[17] = qHTS for Activators of p53 Stress Response Pathway screened against the NCATS CANVASS Library (AID 1347388)
Method in brief: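 p53RE-bla HCT-116 cells (4000/well) were plated 5 h at 37C, exposed to compounds for 16 h at 37C over an 11-point concentration series, then loaded with CCF4 for 2 h at room temperature; 460/530 nm emission ratio read.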

[18] = qHTS assay for small molecule disruptors of mitochondrial membrane potential screened against the NCATS CANVASS Library (AID 1347389); also: nearly all actives have a fitted effect of over 60% in size; also: potency is read from the fitted curve at half-maximal effect
Method in brief: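 HepG2, 2,000 cells/well, attached overnight; compound 1 hr, 37C, 5% CO2; Mito-MPS dye 30 min, 37C; fluorescence 535 nm (monomer) and 590 nm (aggregate); decreased 590/535 ratio = depolarization.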

[19] = qHTS for activators of dead-cell proteases activity screened against the NCATS CANVASS Library (AID 1347392);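 also: luminescence from protease leaking out of membrane-damaged cells cleaving impermeant substrate; rising signal means more cytotoxicity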
Method in brief: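 HepG2 cells (2000/well) attached 18 h at 37C, then exposed 5 h to compounds (11-point qHTS). Dead-cell protease activity read as luminescence from cell-impermeant AAF-aminoluciferin substrate after 15 min at room temperature.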

[20] = qHTS for inhibitors of Wild type Zika virus screened against the NCATS CANVASS Library (AID 1347396);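 also: ATP luminescence of surviving cells so rescue from viral cell killing; series mostly up to about 46 µM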
Method in brief: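 Vero 766 (African green monkey) cells, 1000 per well, attached overnight, then compounds were added in an 11-point series before wild-type Zika virus infection. After 72 h at 37C, cell viability was read as CellTiter Glo luminescence.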

Measured: Potency

CC[C@H](C)[C@H]1NC(=O)[C@@H](NC(=O)C(C)C)[C@@H](C)OC(=O)[C@H](COC(=O)CNC(C)=O)NC(=O)[C@@H]([C@@H](C)O)NC(=O)[C@H](Cc2ccccc2)N(C)C(=O)[C@H](c2ccc(OC)cc2)NC1=O (Isobutyryl-T[d(aIle)][Phg(4-OMe)][NMeF][d(aThr)]S([Gly-Ac]); ester 1-C)
inactive: all assays above

C/C1=C/[C@@H](C)[C@H](O)[C@@H](O)/C=C/CC/C=C/C(=O)O[C@@H]1[C@H](C)C(=O)CCCC1CC(=O)NC(=O)C1
active: [8] 20.9 µM
not listed: [1]
inactive: all other assays above

CCC(=O)N[C@@H](C[C@H](C)C(Cl)(Cl)Cl)C(=O)N1C(=O)C=C(OC)[C@@H]1CC(C)C
not listed: [1] | [8] | [10]
inactive: all other assays above

CO[C@H]1[C@@H](OC(=O)/C(C)=C\[C@@H]2O[C@@H]2[C@H]2O[C@H]2C)[C@H](O)[C@H](OCC23C[C@@H]4[C@H](C)CC[C@H]4C4(C=O)CC2C=C(C(C)C)C34C(=O)O)O[C@@H]1C (some centres not stated)
not listed: [8]
inactive: all other assays above

C=C1CC[C@@H](Br)C(C)(C)[C@]12CC=C(C)C(=O)C2
not listed: [13] | [18]
inactive: all other assays above

CC(C)=CCC[C@]12c3cc4c(cc3CC[C@@]1(C)[C@H](C)CC[C@@H]2O)[nH]c1ccccc14
active: [18] 20.9 µM
not listed: [1]
inactive: all other assays above

CN1CC[C@]2(c3cccc4c3N[C@H]3N(C)CC[C@@]43[C@]34CCN(C)[C@H]3Nc3ccccc34)c3ccccc3N[C@H]12
active: [1] 7.43 µM | [8] 4.18 µM | [10] 11.7 µM | [12] 9.35 µM | [16] 21.7 µM
not listed: [20]
inactive: all other assays above

C[C@H]1C=C[C@H]2CCCC[C@@H]2[C@H]1C(=O)[C@H]1CC2=C(C(=O)O)CCN2C1=O
inactive: all assays above

O=C1CC2OCC=C3CN4C5CC3C2[C@@H]2N1c1ccccc1[C@]52C[C@@H]4C1=C[C@H]2C3CC4N(CC[C@@]45c4ccccc4N(C1=O)[C@@H]25)C/C3=C/CO (some centres not stated)
active: [1] 16.6 µM | [8] 20.9 µM | [13] 11.7 µM | [16] 24.3 µM
not listed: [11] | [12] | [17]
inactive: all other assays above

C[n+]1cc2cc(C(N)=O)[nH]c3c(=N)c(Cl)c(N)c1c23
active: [7] 15.3 µM | [8] 16.6 µM
not listed: [15] | [18]
inactive: all other assays above

C/C=C(/C)c1c(Cl)c(O)c(C)c2c1Oc1c(Cl)c(O)c(Cl)c(C)c1C(=O)O2
active: [18] 8.31 µM
not listed: [8] | [12] | [17] | [20]
inactive: all other assays above
